Source: PubChem BioAssay (National Center for Advancing Translational Sciences (NCATS))
In the library only some 2.7% were active in any assay of this set; here they are far more common.
RXFP1 agonist: qHTS Assay for Agonists of the Relaxin Receptor RXFP1; Relaxin receptor 1 (Homo sapiens), Q9HBX9; HEK293T-RXFP1 cAMP TR-FRET, 30 min; response scale: percent of porcine relaxin response, buffer zero; actives 0.3% (n = 370,000); Potency, µM (series often up to 57.5 µM), inactives show at the top dose activation, most hits filed as activators; active = well fitted activation curve with a large enough effect; inconclusive = small, poorly fitted or top-dose-only effect; note: potency is the fitted concentration of half-maximal effect; % is set by controls: 0 for no effect and ±100 for the full control effect; nearly all actives have a fitted effect of over 60% in size
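Agonist response is measured as cAMP accumulation in an RXFP1-transfected HEK293T line under PDE4 inhibition. Values are scaled between buffer-only and 29 nM porcine relaxin, and EC50s come from standard Hill equation fits.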
gsp agonist: qHTS for Agonist of gsp, the Etiologic Mutation Responsible for Fibrous Dysplasia/McCune-Albright Syndrome: qHTS; gsp mutant cells, cAMP HTRF, 30 min; Potency, µM (series often up to 76.9 µM), inactives show top-dose activation (cAMP increase), usual class: activators; actives 0.13% (n = 340,000); AID 624287, 2012; active = well fitted activation curve with a large enough effect; inconclusive = small, poorly fitted or top-dose-only effect, or another doubt; inactive = no such curve, though single readings can be large or run the other way; cell line not stated here;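 note: phosphodiesterase inhibitor Ro 20-1724 added with compounds to block cAMP breakdown; potency is the fitted concentration of half-maximal effect; nearly all actives have a fitted effect of over 60% in size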
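Cells stably selected in G418 were plated at 2000/well, grown 16-24 hr, then given compounds in DMSO with the PDE inhibitor […] (300 uM solution added) for 30 min at 37C; cAMP was read by HTRF.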
gsp antag: qHTS for Antagonists of gsp, the Etiologic Mutation Responsible for Fibrous Dysplasia/McCune-Albright Syndrome: qHTS; gsp-mutant cells, cAMP HTRF, 30 min; Potency, µM (top dose mostly 76.9 µM), inactives show top-dose activity change, negative = inhibition, usual class: inhibitors; actives 0.4% (n = 340,000); AID 624288, 2012; calls by dose curve; cell line not stated here;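 note: intracellular cAMP measured with PDE inhibitor Ro 20-1724 present during compound exposure; potency is the fitted concentration of half-maximal effect; % is set by controls: 0 for no effect and ±100 for the full control effect; nearly all actives have a fitted effect of over 65% in size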
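Cells in G418 medium, seeded 16-24 h, 37C; buffer exchange to DPBS + 1 mM CaCl2, 0.5 mM MgCl2, 0.05% BSA; cpds in DMSO + […] (300 uM stock), 30 min 37C; HTRF cAMP detection.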
RXFP1 antag: qHTS Assay for Antagonists of the Relaxin Receptor RXFP1; HEK293-RXFP1, relaxin-stimulated cAMP HTRF, 30 min; active compounds read low; activity change, negative = inhibition, % at 57.5 µM; actives 0.59% (n = 350,000); AID 1259400, 2018;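 active = activity change of -60% or lower, but not beyond a set lower limit; inconclusive = change between -60% and -40%, or beyond the set limit; inactive = change above -40%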; note: % is set by controls: 0 for no effect and ±100 for the full control effect
pAkt inh: HTS Assay for Inhibitors of Akt Phophorylation: Primary Screen. Neuro2A IGF-stimulated pAkt S473 HTRF, 20 min; active compounds read low. actives 0.32% (n = 360,000). activity change, % for hits at 50 µM; in the data active = activity change below about -80%; inconclusive = mostly about -51% to -80%; note: % is set by controls: 0 for no effect and ±100 for the full control effect
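Neuro2A cells in DMEM with 0.5% FBS, overnight at 37 deg C, given compound at single 50 µM final, then IGF (6 nM final) for 20 min at 37 deg C. Lysed; phospho-Akt Ser473 by HTRF after 24 h, 665/615 ratio.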
ClpP mod: qHTS Assay for Activators of ClpP; actives 1.9% (n = 340,000); AID 651965, 2013; Potency, µM (top dose mostly 57.5 µM), inactives show at the top dose activity change, negative = active; ATP-dependent Clp protease proteolytic subunit (Bacillus subtilis (strain 168)), P80244; purified B. subtilis ClpP, FRET peptide cleavage, 20 min; active = well fitted falling curve with a large enough effect; inconclusive = small, poorly fitted or top-dose-only effect; inactive = no such curve, though single readings can be large or run the other way; note: potency is the fitted concentration of half-maximal effect; the source files actives as falling curves though it sought activators and does not explain the sign; nearly all actives have a fitted effect of over 65% in size
Target sequence (P80244 whole entry, looked up): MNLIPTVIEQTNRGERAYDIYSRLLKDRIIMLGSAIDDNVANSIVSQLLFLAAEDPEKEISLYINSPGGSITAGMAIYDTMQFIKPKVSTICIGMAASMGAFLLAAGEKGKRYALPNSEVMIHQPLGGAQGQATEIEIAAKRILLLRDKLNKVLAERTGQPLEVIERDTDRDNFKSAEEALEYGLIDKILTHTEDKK
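Purified B. subtilis ClpP, 10 microg/mL final in Tris/HCl pH8 with KCl, BSA, glycerol and Tween-20, cleaved an Abz/nitrotyrosine-quenched decapeptide. Fluorescence (ex 320, em 430) was read at 0 and 20 min at room temperature. Delta was normalized to 5.8 microM ADEP and DMSO/no-enzyme controls.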
An asterisk follows results filed as active; i = inactive; u = inconclusive; x = no result given; [ ] = remark or other dose.

SMILES	RXFP1 agonist	gsp agonist	gsp antag	RXFP1 antag	pAkt inh	ClpP mod
O=C(NCc1ccc(Cl)cc1)c1ccc2c(c1)NC(=O)C(CS(=O)(=O)Cc1ccc(F)cc1Cl)N2 (stereo not given)	-0.4%	x	x	-4.8	x	4.2%
COc1ccc(-c2cc(C(=O)NCCCN3CCCC3=O)c3ccccc3n2)cc1	3.2%	26.9%	0.5%	-3.8	i	u
CCOC(=O)N1CCC2(CC1)CC(=O)c1c(ccc3oc(C(=O)O)c(C)c13)O2	1.1%	-5.6%	19.8%	-10.9	i	35.5µM*
COc1ccc(NC2CCCN(C(=O)c3cn(C)c4ccccc34)C2)cc1 (stereo not given)	3.2%	13.0%	-3.5%	-16.7	i	-0.9%
CCCOC(=O)C1=C(C)CS[C@@H]2[C@H](NC(=O)COc3ccccc3)C(=O)N12	x	x	x	x	x	-14.2%
O=C(CSc1nc2ccsc2c(=O)n1CC1CCC(C(=O)O)CC1)c1ccc(F)cc1 (stereo not given)	3.1%	u	u	-7.6	i	-0.1%
CCOc1ccc(-c2nnc(Nc3ccc(OC)c(C(=O)N4CCCCC4)c3)c3ccccc23)cc1	0.5%	-69.7%	35.5µM*	0.6	i	-3.1%
COc1cc(NS(=O)(=O)c2ccc(NC(=O)c3cccs3)cc2)nc(OC)n1	-0.4%	19.3%[15.4 µM]	22.4µM*	0.0	i	x
Cc1ccc(S(=O)(=O)N2CCN(c3nc(Nc4ccccc4O)nc4ccccc34)CC2)cc1	x	x	x	x	x	2.1%
COc1ccc(-n2ncc(N(C)n3cccc3)c(Cl)c2=O)cc1	-1.4%	-0.6%	7.6%[15.4 µM]	-9.4	-114.7%*	-0.6%
CCCCn1c(NS(=O)(=O)c2ccccc2)c(S(=O)(=O)c2ccc(C)cc2)c2nc3ccccc3nc21	u	25.7%[15.4 µM]	15.9%	-4.7	i	15.8µM*
Cc1ccc(NC(=O)CSCc2cc(=O)c3ccccc3[nH]2)c(C)c1	5.4%	x	x	0.2	x	-0.9%
O=S(=O)(c1ccc(=S)[nH]c1)N1CCCCC1	0.3%	2.7%	5.9%	-22.5	i	-3.0%
O=C(Cn1c(C(F)(F)F)nc2ccccc21)Nc1ccccc1N1CCOCC1	-1.1%	-0.9%	-2.1%	0.4	i	2.4%
CCOC(=O)CNC(=O)CSc1nnc(-c2cccc(C)c2)n1-c1ccc(OC)cc1	1.2%	-5.1%	6.31µM*	-2.1	i	0.3%
CC1CN(c2ncc(/C=N/NC(=O)c3ccccc3O)s2)CC(C)O1 (stereo not given)	-0.9%	1.5%[15.4 µM]	u	-72.6*	i	x
c1ccc2c(c1)ccc1ccccc12	x	1.7%	3.1%	11.0	i	-28.5%
O=C(COc1ccccc1)Nc1cccc(-c2nc3ccccc3[nH]2)c1	1.9%	-2.6%	-8.1%	-8.7	i	31.6µM*
COc1cccc2c1cc1c(=O)n(CC(=O)NC3CCCCC3)nc(C)n12	1.2%	-20.8%	7.3%	9.0	i	31.6µM*
Nc1ccc2cc3ccc(N)cc3nc2c1	x	x	x	13.1	x	x
COc1cc(Nc2nc(SCc3ccc(Cl)cc3)nc3ccccc23)cc(OC)c1	4.3%	x	x	-0.9	x	35.5µM*
CCN(CC)c1ccc2c(-c3ccc(S(=O)(=O)O)cc3S(=O)(=O)[O-])c3ccc(=[N+](CC)CC)cc-3oc2c1	28.2µM*	60.2%[15.4 µM]	14.5%	37.1	i	-0.2%
CCCNC(=O)c1nnsc1S(=O)(=O)c1ccc(Cl)cc1	-2.5%	7.2%[15.4 µM]	10.7%	-63.2*	i	x
CCn1c(NCc2ccc3c(c2)OCO3)nc2ccccc21	0.6%	-4.2%	10.1%	7.9	-105.9%*	-2.1%
Nc1c(S(=O)(=O)c2ccccc2)c2nc3ccccc3nc2n1C1CC1	20.3%	-3.8%[15.4 µM]	-7.8%	-3.7	i	x
COC(=O)c1nn(-c2ccccc2)c(Sc2ccccc2)c1/C=N/O	1.9%	17.8%	-0.1%	-9.6	-106.8%*	1.3%
O=C(COc1ccc2ccccc2c1)N1CCN(C(=O)c2ccco2)CC1	2.9%	11.7%[15.4 µM]	-15.6%	-84.2*	i	x
COc1ccc(-c2sc3ccccc3c2-c2ccc(OCCN3CCCCC3)cc2)cc1	x	x	12.2%	x	i	28.2µM*
